According to PubChem BioAssay (EPA / NIEHS):
Calls of active or inactive are those of the source. Rule for the calls: active = hit-call score of the fitted dose curve at least 0.9, where 1 is the maximum; inactive = score below 0.9.

How the values were obtained:
[1] = APR_HepG2_P-H2AX_72hr: Apredica 72-hour HepG2 Assay for H2AX Phosphorylation (AID 2282916); conditions: imaging, actives raise or lower the signal;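 note: phospho-histone H2A.x immunostain intensity per cell marking DNA damage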
Outline: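 Readout: phospho-H2A.x immunofluorescence (FITC secondary) plus Hoechst nuclear stain, high-content imaging at 20x, six fields/well. HepG2, 72 hr compound exposure, 0.39–200 uM, final DMSO 0.5% v/v. Gain or loss fitted relative to DMSO baseline.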

[2] = APR_HepG2_MitoMembPot_72hr: Apredica 72-hour HepG2 Assay for Mitochondrial Membrane Potential (AID 2282917); conditions: imaging, actives raise or lower the signal
Outline: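 HepG2 cells dosed 72 hr with compound at 0.39–200 uM in duplicate, 0.5% v/v DMSO final. Mitochondria stained with 250 nM MitoTracker Red CMXRos for 30 min before formaldehyde fixation, imaged by high-content fluorescence; bidirectional fit versus DMSO.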

[3] = APR_HepG2_MitoticArrest_72hr: Apredica 72-hour HepG2 Assay for Mitotic Arrest (AID 2282918); conditions: high-content imaging, actives raise or lower the signal
Outline: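 HepG2 cells treated 72 h at 0.39–200 uM, 0.5% DMSO final; formaldehyde-fixed, stained with Hoechst 33342 and phospho-histone H3 antibody, imaged by high-content fluorescence; bidirectional fit versus DMSO.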

[4] = APR_HepG2_MicrotubuleCSK_72hr: Apredica 72-hour HepG2 Assay for Microtubule CSK Stabilty (AID 2282919); conditions: HepG2 microtubule cytoskeleton, high-content imaging, actives raise or lower the signal
Outline: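 HepG2, 72 hr cmpd exposure, 0.39–200 uM (10 pts, duplicate), 0.5% DMSO. 3.7% formaldehyde fix, 0.5% Triton perm, anti-alpha-tubulin/Cy5 plus Hoechst. HCS fluorescence intensity; bidirectional fit vs DMSO baseline; taxol as positive control.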

[5] = APR_HepG2_P-H2AX_24hr: Apredica 24-hour HepG2 Assay for H2AX Phosphorylation (AID 2282920); conditions: high-content imaging, actives raise or lower the signal
Outline: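 HepG2 cells dosed 24 h at 0.39–200 uM (10 points, duplicate, 0.5% DMSO final). Formaldehyde-fixed and permeabilized, then immunostained for phospho-H2A.x with Hoechst. Fluorescence quantified by high-content imaging, fitted bidirectionally versus DMSO.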

[6] = APR_HepG2_StressKinase_72hr: Apredica 72-hour HepG2 Assay for Stress Kinase (AID 2282921); conditions: HepG2 stress kinase (phospho-c-Jun) imaging, actives raise or lower the signal
Outline: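 Phospho-c-Jun immunofluorescence measured by high-content imaging at 20x, six fields per well; bidirectional curve fitting against DMSO as baseline. Dosing: 0.39–200 uM, 72 h, 0.5% DMSO final.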

[7] = APR_HepG2_StressKinase_24hr: Apredica 24-hour HepG2 Assay for Stress Kinase (AID 2282922); conditions: HepG2 stress kinase (phospho-c-Jun) imaging, actives raise or lower the signal
Outline: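 Read-out: phospho-c-Jun immunofluorescence (Cy3 secondary) quantified by high-content imaging at 20x, nuclei defined by Hoechst 33342. Human HepG2 liver cells dosed 24 hr, 0.39–200 uM, DMSO 0.5% v/v; gain or loss of signal fitted relative to DMSO.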

[8] = APR_HepG2_p53Act_72hr: Apredica 72-hour HepG2 Assay for p53 Activation (AID 2282923); conditions: high-content imaging, actives raise or lower the signal;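 note: average cellular p53 protein immunofluorescence intensity in HepG2 cells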
Outline: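 Readout: p53 immunofluorescence quantified by automated high-content imaging at 20x, six fields per well, nuclei located via Hoechst. Dosing ran 72 hr over ten concentrations from 0.39 to 200 uM; bidirectional curve fitting against DMSO baseline.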

[9] = APR_HepG2_MitoMass_72hr: Apredica 72-hour HepG2 Assay for Mitochondrial Mass (AID 2282924); conditions: high-content imaging, actives raise or lower the signal;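 note: MitoTracker Red CMXRos stain intensity per cell imaged as mitochondrial mass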
Outline: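 Read-out: MitoTracker Red fluorescence intensity from automated imaging (20x, six fields per well) in human HepG2 liver cells. Dosing ran 72 hr, 0.39–200 uM, 0.5% DMSO; bidirectional curve fitting versus DMSO baseline.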

[10] = APR_HepG2_NuclearSize_72hr: Apredica 72-hour HepG2 Assay for Nuclear Size (AID 2282925); conditions: high-content imaging, actives raise or lower the signal
Outline: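 Read-out: nuclear diameter from Hoechst 33342 images (ArrayScan, 20x, six fields/well), via cell-cycle image analysis. HepG2 were dosed 0.39–200 uM for 72 hr in 0.5% DMSO. Bidirectional fit relative to DMSO.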

[11] = ATG_CRE_CIS: Attagene CIS-FACTORIAL HepG2 Assay for human cAMP Responsive Element (CRE) binding protein 3 (AID 2282926); conditions: HepG2 CRE cis-reporter, Attagene multiplexed mRNA; actives raise or lower the signal
Outline: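 Induced reporter mRNA from a CRE cis element, measured in HepG2 among many multiplexed units at 24 h. Detection used RT-PCR plus capillary electrophoresis of fluorescent fragments; DMSO served as negative control.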

[12] = biological target: CCAAT/enhancer-binding protein beta (Homo sapiens) (UniProt P17676); experiment: ATG_C_EBP_CIS: Attagene CIS-FACTORIAL HepG2 Assay for human CCAAT/Enhancer Binding Protein (C/EBP) beta (AID 2282927); conditions: HepG2 Attagene cis-factorial transcription factor reporter; actives raise or lower the signal
Chain of CCAAT/enhancer-binding protein beta (Homo sapiens) (P17676 whole entry, looked up): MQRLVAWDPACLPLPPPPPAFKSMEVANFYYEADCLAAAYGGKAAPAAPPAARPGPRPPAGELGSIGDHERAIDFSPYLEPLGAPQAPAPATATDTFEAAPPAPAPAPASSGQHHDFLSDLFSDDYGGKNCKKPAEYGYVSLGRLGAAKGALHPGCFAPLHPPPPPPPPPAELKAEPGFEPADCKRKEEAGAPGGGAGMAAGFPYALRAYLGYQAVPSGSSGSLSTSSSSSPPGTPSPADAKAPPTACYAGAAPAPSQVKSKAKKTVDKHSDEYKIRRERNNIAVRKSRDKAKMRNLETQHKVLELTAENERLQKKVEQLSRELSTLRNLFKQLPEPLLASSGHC
Outline: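 HepG2, transient MRTU transfection, 24 h treatment. RT-PCR plus CE fluorescence; DMSO negative control, bidirectional fit.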

[13] = ATG_CMV_CIS: Attagene CIS-FACTORIAL HepG2 Assay for human CMV (Internal Marker) (AID 2282928); conditions: HepG2 CMV promoter reporter, transcription factor profiling; actives raise or lower the signal;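 note: endpoint acts as a background internal control marker rather than a target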
Outline: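 Bidirectional fits against DMSO are applied to reporter mRNA, read by RT-PCR with capillary electrophoresis, from HepG2 cells exposed 24 h. The endpoint serves as an internal CMV background marker within the cis-factorial reporter panel.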

[14] = ATG_DR4_LXR_CIS: Attagene CIS-FACTORIAL HepG2 Assay for human Liver X Receptor (LXR), DR4 submotif (AID 2282929); conditions: HepG2 Attagene DR4 cis-reporter, mRNA transcription; actives raise or lower the signal
Outline: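 Cells were transfected with multiple reporter transcription units, exposed to chemicals for 24 hours, then lysed for RNA. Reporter mRNA induction was measured by RT-PCR with capillary electrophoresis detection and fitted in both directions relative to DMSO.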

[15] = biological target: Aryl hydrocarbon receptor (Homo sapiens) (UniProt P35869); experiment: ATG_Ahr_CIS: Attagene CIS-FACTORIAL HepG2 Assay for human Aryl Hydrocarbon Receptor (Ahr) (AID 2282930); conditions: HepG2 AhR cis-factorial reporter transcription; actives raise or lower the signal
Chain of Aryl hydrocarbon receptor (Homo sapiens) (P35869 whole entry, looked up): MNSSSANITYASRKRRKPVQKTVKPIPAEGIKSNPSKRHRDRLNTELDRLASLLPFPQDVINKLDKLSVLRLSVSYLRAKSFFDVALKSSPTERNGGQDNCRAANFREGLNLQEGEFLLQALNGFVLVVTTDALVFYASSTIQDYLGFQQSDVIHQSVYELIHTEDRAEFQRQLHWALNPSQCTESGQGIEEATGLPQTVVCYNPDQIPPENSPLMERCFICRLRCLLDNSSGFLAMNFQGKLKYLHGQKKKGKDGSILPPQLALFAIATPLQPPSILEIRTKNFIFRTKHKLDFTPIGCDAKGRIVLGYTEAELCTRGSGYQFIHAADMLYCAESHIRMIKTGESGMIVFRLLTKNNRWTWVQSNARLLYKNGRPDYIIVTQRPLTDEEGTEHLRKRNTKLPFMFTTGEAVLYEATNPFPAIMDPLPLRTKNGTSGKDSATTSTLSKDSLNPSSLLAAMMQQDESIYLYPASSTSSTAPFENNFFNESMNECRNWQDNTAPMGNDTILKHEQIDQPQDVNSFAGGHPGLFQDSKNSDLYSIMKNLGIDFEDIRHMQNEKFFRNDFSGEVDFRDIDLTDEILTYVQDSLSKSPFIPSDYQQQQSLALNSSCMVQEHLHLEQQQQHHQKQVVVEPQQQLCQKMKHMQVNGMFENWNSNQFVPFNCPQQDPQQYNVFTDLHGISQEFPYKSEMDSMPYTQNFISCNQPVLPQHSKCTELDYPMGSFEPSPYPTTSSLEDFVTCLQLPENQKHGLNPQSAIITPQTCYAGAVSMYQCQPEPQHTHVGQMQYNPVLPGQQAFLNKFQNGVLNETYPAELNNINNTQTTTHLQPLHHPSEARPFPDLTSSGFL
Outline: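 Endogenous factor activity is tracked through cis-promoter reporter units transfected into HepG2 cells. Transcript levels at 24 h are read by fluorescent RT-PCR and capillary electrophoresis, with activity in either direction scored relative to DMSO.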

[16] = ATG_AP_1_CIS: Attagene CIS-FACTORIAL HepG2 Assay for human Activator Protein 1 (AP-1) (AID 2282931); conditions: HepG2 Attagene cis-factorial AP-1 reporter mRNA; actives raise or lower the signal
Outline: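 Endogenous transcription-factor activity in human HepG2 liver cells is read through a cis-promoter reporter transcript, sampled 24 h after dosing. Detection uses RT-PCR with capillary electrophoresis; values come from bidirectional fitting relative to DMSO.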

[17] = ATG_AP_2_CIS: Attagene CIS-FACTORIAL HepG2 Assay for human Activator Protein 2 (AP-2) (AID 2282932); conditions: HepG2 AP-2 cis-reporter, Attagene transcription factor profiling; actives raise or lower the signal
Outline: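 Read-out: fluorescent reporter mRNA via RT-PCR and capillary electrophoresis, 24 h post-dose in transiently transfected HepG2. Endogenous factors drive cis-promoter reporters; gain or loss of signal fitted bidirectionally against DMSO.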

[18] = ATG_BRE_CIS: Attagene CIS-FACTORIAL HepG2 Assay for human Bone Morphogenetic Protein (BMP) Response Element (BRE) (AID 2282933); conditions: HepG2 BMP response element reporter, Attagene transcription factor profiling; actives raise or lower the signal
Outline: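 Endogenous transcription factor activity at a BMP response element was monitored in transfected HepG2 cells 24 h after dosing. Fluorescent RT-PCR products were resolved by capillary electrophoresis, and activity was fitted in both directions versus DMSO.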

[19] = biological target: Retinoic acid receptor alpha (Homo sapiens) (UniProt P10276); experiment: ATG_DR5_RAR_CIS: Attagene CIS-FACTORIAL HepG2 Assay for human Retinoic Acid Receptor Alpha (RARE), DR5 submotif (AID 2282934); conditions: HepG2 Attagene cis-factorial RARE DR5 reporter, mRNA; actives raise or lower the signal;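 for AC50: reporter responds to endogenous RAR alpha beta and gamma in HepG2 not RARA alone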
Chain of Retinoic acid receptor alpha (Homo sapiens) (P10276 whole entry, looked up): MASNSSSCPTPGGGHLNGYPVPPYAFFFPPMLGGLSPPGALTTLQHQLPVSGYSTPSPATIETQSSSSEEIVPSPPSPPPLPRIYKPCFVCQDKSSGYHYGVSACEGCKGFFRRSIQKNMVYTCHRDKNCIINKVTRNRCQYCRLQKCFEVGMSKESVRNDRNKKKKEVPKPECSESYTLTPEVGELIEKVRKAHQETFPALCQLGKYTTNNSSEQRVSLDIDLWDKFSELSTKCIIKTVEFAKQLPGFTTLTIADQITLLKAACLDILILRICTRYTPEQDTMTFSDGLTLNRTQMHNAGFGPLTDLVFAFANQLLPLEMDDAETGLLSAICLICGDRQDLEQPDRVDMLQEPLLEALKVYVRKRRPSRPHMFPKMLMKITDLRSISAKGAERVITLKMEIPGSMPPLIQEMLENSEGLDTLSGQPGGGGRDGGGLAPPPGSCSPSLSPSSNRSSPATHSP
Outline: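 After 24 h of chemical exposure, transiently transfected HepG2 cells were lysed for total RNA; the DR5-regulated reporter transcript was quantified via RT-PCR and capillary electrophoresis, with activity fitted bidirectionally against DMSO.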

[20] = biological target: Transcription factor E2F1 (Homo sapiens) (UniProt Q01094); experiment: ATG_E2F_CIS: Attagene CIS-FACTORIAL HepG2 Assay for human E2F Transcription Factor 1 (AID 2282935); conditions: HepG2 Attagene cis-reporter, E2F reporter RNA transcripts; actives raise or lower the signal
Chain of Transcription factor E2F1 (Homo sapiens) (Q01094 whole entry, looked up): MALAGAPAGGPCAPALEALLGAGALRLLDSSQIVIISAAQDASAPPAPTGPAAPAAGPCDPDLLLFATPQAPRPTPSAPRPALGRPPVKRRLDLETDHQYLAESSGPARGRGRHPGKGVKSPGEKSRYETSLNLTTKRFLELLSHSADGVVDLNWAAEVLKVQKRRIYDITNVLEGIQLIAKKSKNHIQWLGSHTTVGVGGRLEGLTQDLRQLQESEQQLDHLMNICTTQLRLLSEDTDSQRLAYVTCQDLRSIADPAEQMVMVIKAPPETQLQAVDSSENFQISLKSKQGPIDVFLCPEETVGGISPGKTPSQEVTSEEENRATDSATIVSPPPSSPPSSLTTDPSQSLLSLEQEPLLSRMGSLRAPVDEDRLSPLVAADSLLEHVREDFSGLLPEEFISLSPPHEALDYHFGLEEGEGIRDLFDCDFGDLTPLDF
Outline: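 Transient MRTU transfection of HepG2; 24 h compound exposure; RNA → oligo(dT) RT → PCR → FAM label → HpaI cut → CE fluorescence. Gain/loss of signal fit against DMSO.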

Measured: AC50

C#CCC1=C(C)C(OC(=O)C2C(C=C(C)C)C2(C)C)CC1=O (stereo not given)
active: [11] 27.1 µM | [12] 21.7 µM | [14] 50 µM | [15] 78.6 µM | [16] 37.1 µM | [17] 74.9 µM | [18] 9.01 µM | [19] 9.92 µM
inactive: all other assays above

CCOP(=S)(OCC)Oc1ccc2c(C)c(Cl)c(=O)oc2c1
active: [1] 100 µM | [3] 93.2 µM | [4] 40.5 µM | [19] 1.59 µM
inactive: all other assays above

CC(C1CC1)C(O)(Cn1cncn1)c1ccc(Cl)cc1 (stereo not given)
active: [14] 11.3 µM
inactive: all other assays above

Nc1nc(N)nc(NC2CC2)n1
inactive: all assays above

CCOP(=O)(NC(C)C)Oc1ccc(SC)c(C)c1 (stereo not given)
active: [2] 50.5 µM | [19] 14.2 µM
inactive: all other assays above

CCCOCC(=Nc1ccc(Cl)cc1C(F)(F)F)n1ccnc1
active: [13] 7 µM | [14] 1.39 µM | [19] 0.295 µM
inactive: all other assays above

CN(C)C(=O)Nc1cccc(C(F)(F)F)c1
inactive: all assays above

N#CSCSC#N
inactive: all assays above

CNc1cnn(-c2cccc(C(F)(F)F)c2)c(=O)c1Cl
active: [11] 19.7 µM | [16] 29.5 µM | [18] 17.8 µM
inactive: all other assays above

COP(=O)(OC)SCn1c(=O)oc2cc(Cl)cnc21
active: [1] 53.8 µM | [3] 68.3 µM | [4] 56.3 µM | [6] 26.3 µM | [11] 18.1 µM | [14] 10.4 µM
not listed: [19]
inactive: all other assays above

O=C(O)c1cc(Oc2ccc(C(F)(F)F)cc2Cl)ccc1[N+](=O)[O-]
not listed: [8]
inactive: all other assays above

COc1cc(OC)nc(Sc2cccc(Cl)c2C(=O)O)n1
not listed: [15] | [19]
inactive: all other assays above

COP(=O)(NC(C)=O)SC (stereo not given)
not listed: [19]
inactive: all other assays above
